Source: PubChem BioAssay (several laboratories)
PolyA inh: yeast polyadenylation inhibition | activity score, % at 12 µM | 300,000 compounds, 0.02% hits | S. cerevisiae SKY197-pL101 polyadenylation reporter, beta-gal luminescence; efflux-impaired pdr1/pdr3 knockout yeast; score 100 = 6 SD above DMSO;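 active = lowest replicate activity score at least 50, where 100 means six control SD above control mean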;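 note: yeast exposed to compound for 9 h at 30 °C; higher score means more reporter readthrough which indicates perturbed polyadenylation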
dFosB act-1: mouse delta FosB homodimer activation. purified delta FosB, TAMRA-CDK5 oligo fluorescence polarization; percent of positive-control signal above neutral wells. activation, % at 25 µM. 340,000 compounds, 0.99% hits. AID 493131;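 active = mean activation above about 17%, with every replicate also reaching it, limit read from the data, passing the limit was not always enough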
Target sequence (P13346 whole entry, looked up): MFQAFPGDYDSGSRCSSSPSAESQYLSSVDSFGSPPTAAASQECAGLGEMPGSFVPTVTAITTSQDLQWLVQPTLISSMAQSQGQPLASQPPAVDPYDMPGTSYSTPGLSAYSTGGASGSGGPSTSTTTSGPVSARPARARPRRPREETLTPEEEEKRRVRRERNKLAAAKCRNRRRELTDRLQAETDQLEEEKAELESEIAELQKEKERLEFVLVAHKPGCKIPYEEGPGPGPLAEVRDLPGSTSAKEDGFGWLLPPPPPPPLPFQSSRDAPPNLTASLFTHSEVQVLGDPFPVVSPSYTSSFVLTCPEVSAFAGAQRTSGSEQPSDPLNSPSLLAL
NLRP3 yeast inh: NALP3 inhibition in yeast; Yeast reconstituted NLRP3/ASC/caspase-1, beta-gal luminescence, 24 h; inhibition, % at 10 µM; 330,000 compounds, 0.39% hits;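 active = inhibition of 50% or more; inactive = inhibition below 50%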;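 note: plate controls were induced DMSO wells for no effect and uninduced yeast grown without galactose for full effect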
EBNA-1 inh: blocks EBNA-1 binding to DNA; 300,000 compounds, 0.34% hits; AID 1950; inhibition, % at 14.8 µM; EBNA-1 DNA binding, fluorescence polarization; in the data active = inhibition above about 28%
ZTA DNA inh: blocks Epstein-Barr virus ZTA, an EBNA-1 counter-screen | P03206 | ZTA-DNA binding, fluorescence polarization | inhibition, % at 11 µM | 320,000 compounds, 0.15% hits | AID 2234; in the data active = inhibition above about 33%
Target sequence (P03206 whole entry, looked up): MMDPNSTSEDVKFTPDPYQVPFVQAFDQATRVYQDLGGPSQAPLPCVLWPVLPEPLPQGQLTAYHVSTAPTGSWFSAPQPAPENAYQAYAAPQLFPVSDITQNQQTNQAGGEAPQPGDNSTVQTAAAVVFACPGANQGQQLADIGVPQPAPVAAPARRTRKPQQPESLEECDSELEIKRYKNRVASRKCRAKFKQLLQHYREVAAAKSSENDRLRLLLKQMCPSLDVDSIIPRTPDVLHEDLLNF
NALP1 inh: NALP1 inhibition; inhibition, % at 10 µM; AID 2071; 280,000 compounds, 0.61% hits; S. cerevisiae NALP1/ASC/caspase-1 growth, X-gal OD620, 72 h; in the data active = inhibition mostly above about 24%, no sharp cut-off; inactive = mostly below about 32%
dFosB act-2: enhances mouse delta FosB homodimer binding to DNA | shares compounds with dFosB act-1 | purified delta FosB, TAMRA-CDK5 oligo fluorescence polarization; normalised: neutral wells 0, positive control 100 | activation, % at 24.9 µM | 2,400 tested, under 10 active | AID 588690;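 active = highest replicate activation at or above 34% and every replicate reaching that threshold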;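 note: higher polarization means more probe DNA bound by delta FosB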
Starred values were filed as active, the others as inactive; ? = inconclusive; nt = no result shown. Compounds with a hit are over-represented: about 2.2% of the library has one in this group of screens.

SMILES	PolyA inh	dFosB act-1	NLRP3 yeast inh	EBNA-1 inh	ZTA DNA inh	NALP1 inh	dFosB act-2
COc1ccc(NC(=O)c2c[nH]c(=O)n(-c3ccc(C)c(C)c3)c2=O)c(OC)c1	nt	34.6*	nt	nt	nt	nt	4.5
Cc1cccc(-n2c(Cc3cc(=O)[nH]c(=O)[nH]3)nnc2SCC(=O)N2CCc3ccccc32)c1	-6.9	38.2*	9.7	0.8	5.0	4.8	-1.8
COCCn1c(=NC(=O)/C=C/c2ccccc2Cl)sc2cc(NC(C)=O)ccc21	-9.7	26.5*	19.0	-22.8	-0.7	24.4	-2.2
CCCNc1nc(-c2ccccc2)c(C(=O)OCC)cc1C#N	-16.0	-5.4	20.7	-3.5	6.0	42.8	nt
CC[N+](C)(C)CC/C=C1/c2ccccc2Sc2ccc(Cl)cc21	-4.6	nt	11.2	-6.2	4.7	12.0	nt
CC(=O)c1cc2c(=O)c3ccccc3oc2nc1C	11.0	-5.0	12.0	4.3	7.1	nt	nt
Cc1ccc(NC(=O)C2CCN(S(=O)(=O)c3ccc4c(c3)C(C)(C)C(=O)N4C)CC2)c(C)c1	-6.2	-5.0	3.3	-13.3	-3.1	24.4	nt
CC(CCc1ccccc1)NC(=O)C(Cc1ccccc1)NC(N)=O (configuration not stated)	2.5	2.4	2.4	3.1	-5.8	-0.3	nt
NCCCCc1ccc2ccc3cccc4ccc1c2c34	nt	31.9*	31.3	nt	nt	nt	0.6
Cn1nnc(NC(=S)NC(=O)c2cccc3c(Br)cccc23)n1	-25.8	?	41.3	11.1	5.2	2.4	nt
COc1cc(NC(=O)C2CCCN(S(=O)(=O)c3ccc4[nH]c(=O)ccc4c3)C2)cc(OC)c1 (configuration not stated)	-1.6	52.4*	8.4	-7.3	6.4	13.4	2.4
CCc1cccc(OCCOC(=O)CNS(=O)(=O)c2ccc(NC(C)=O)cc2)c1	nt	56.1*	22.7	nt	nt	nt	3.0
Cc1cc(NC(=O)CSc2nnc(Nc3ccccc3C)s2)no1	1.1	61.7*	15.5	-1.1	-6.0	-0.1	0.3
O=C(Cn1c(=O)n(CC(=O)NCc2ccccc2)c2ccccc21)NCc1ccccc1	3.0	24.5*	8.6	24.5	-3.8	-3.3	-1.1
COc1ccccc1/C=C/C(=O)NCC(=O)N/N=C/c1ccccc1	nt	-8.6	16.5	-0.4	-7.8	-0.6	nt
CCN(CC)CCN(C(=O)c1ccccc1OC)c1nc2ccc(F)cc2s1	14.9	-12.8	15.1	-7.0	-0.5	-23.2	nt
CN(C)CCCN(C(=O)c1ccc(S(=O)(=O)N2CCc3ccccc3C2)cc1)c1nc2c(F)cccc2s1	-7.0	-1.5	6.0	1.3	0.5	13.7	nt
Cc1cc2ccccc2c(=O)n1CC(=O)Nc1ccc2c(c1)OCCO2	8.0	18.8*	6.4	7.8	1.7	0.9	0.4
c1ccc2c(N3CCCCC3)nc(N3CCCC3)nc2c1	12.4	-19.1	5.6	-18.9	-1.2	2.8	nt
COC(=O)C(C)Oc1ccc2cc(-c3ccccc3)c(=O)oc2c1 (configuration not stated)	-15.2	-8.2	30.6	-20.0	-17.8	20.0	nt
Cc1ccc(/C=C(\C#N)C(=O)Nc2c(C)cccc2C)s1	-7.9	0.4	24.7	0.3	4.8	13.0	nt
Cc1ccccc1C(=O)NNC(=O)CSc1nc(-c2ccccc2)cc(=O)[nH]1	7.9	40.3*	8.4	3.9	12.4	4.2	3.8
O=C(Cc1ccc(S(=O)(=O)N2CCOCC2)s1)NCCOc1ccccc1	1.1	1.5	1.7	-4.2	-6.0	nt	nt
COc1ccc(/C=C/C(=O)NC(=S)Nc2ccccc2C(=O)NC2CCCCC2)cc1	-5.4	44.5*	14.4	5.0	-1.9	-13.1	-2.6
CC(=O)Nc1ccc(OC(=O)c2ccc(Br)c([N+](=O)[O-])c2)cc1	-1.5	-0.8	3.6	-0.3	-0.5	19.8	nt
SMILES	PolyA inh	dFosB act-1	NLRP3 yeast inh	EBNA-1 inh	ZTA DNA inh	NALP1 inh	dFosB act-2
Cc1oc(=O)c(NC(=O)c2ccccc2)cc1C(N)=O	nt	-4.2	4.5	8.5	13.8	16.0	nt
O=C(CCN1C(=O)/C(=C/c2cccs2)SC1=S)Nc1ccc(O)cc1	-11.9	7.1	29.0	7.6	-7.2	14.1	nt
COc1cc2c(cc1OC)-c1cc(Nc3cccc(C)c3)nc(=O)n1CC2	-11.4	30.3*	5.7	12.1	-2.9	10.4	1.0
Oc1c(Br)cc(/C=N/Nc2ccc(Cl)nn2)cc1Br	-7.9	-4.2	25.1	-11.0	-18.1	5.6	nt
CCN(CC)CCCNC(=O)c1ccc2c3n(nc2c1)-c1ccc(Cl)cc1CO3	-12.8	33.6*	9.5	-1.1	-14.2	nt	-2.5
CCOc1ccc(NC(=O)C2CCCN(S(=O)(=O)c3ccc4[nH]c(=O)ccc4c3)C2)cc1 (configuration not stated)	2.0	14.5	12.3	13.4	-4.7	1.1	nt
Cc1cc2oc(C(=O)Nc3nonc3C)c(C)c2cc1Cl	0.2	46.2*	8.7	11.4	-6.0	22.7	2.5
CCOc1ccc(NC(=O)CC2C(=O)N(c3ccc(OC)c(Cl)c3)C(=S)N2C2CC2)cc1 (configuration not stated)	-4.3	28.4*	1.7	3.5	-2.9	12.4	5.6
COc1cc(-c2ccc3oc(-c4ccsc4)cc(=O)c3c2)cc(OC)c1OC	nt	44.3*	22.5	nt	nt	nt	-11.6
c1nc(NCC2(N3CCOCC3)CCCCC2)c2ccsc2n1	9.3	-1.8	2.9	-12.0	-10.8	5.1	nt
COc1ccc(C(C)=O)cc1CSc1nc2ccccc2c(=O)n1-c1cccc(C)c1	-23.8	24.7*	7.0	-11.8	-31.0	39.2	4.7
O=C(NC1C2CC3CC(C2)CC1C3)c1ccc(Br)o1 (configuration not stated)	-14.5	1.2	24.7	2.4	2.5	5.0	nt
O=C(NC(=S)Nc1cccc(NC(=O)c2ccc(Cl)cc2Cl)c1)c1cccs1	4.8	43.9*	15.3	9.7	-10.2	17.2	-0.7
COc1cc2ccccc2cc1C(=O)N(CCN(C)C)c1nc2c(F)cc(F)cc2s1	15.8	34.7*	15.2	2.2	11.6	23.4	6.0
C[C@@H]1CN([C@H](C)CO)C(=O)c2cc(NS(=O)(=O)c3cn(C)cn3)ccc2O[C@H]1CN(C)C(=O)Nc1ccccc1	nt	7.5	1.2	nt	nt	nt	nt
Cc1cc(NC(=O)CSc2nnc(Nc3ccccc3)s2)no1	12.6	11.4	-3.0	9.0	5.0	15.4	nt
Cc1cc(C)c2cc(CN(CCN3CCCC3)C(=O)Nc3ccc(F)cc3)c(=O)[nH]c2c1	6.9	31.3*	18.7	-7.2	-7.0	27.7	-7.9
COc1ccc(-c2cc(C(=O)Nc3nc4c(C)cccc4s3)c3ccccc3n2)cc1OC	15.5	39.1*	19.1	9.1	-7.6	20.9	1.2
O=C(CC1Sc2ncnn2C1=O)Nc1ccc(Cl)cc1 (configuration not stated)	-9.5	nt	-2.4	6.0	-3.1	27.0	nt
O=[N+]([O-])c1ccccc1/C=C/C=N/n1c(-c2cc(-c3ccccc3)n[nH]2)n[nH]c1=S	11.0	53.6*	8.3	6.5	4.1	16.4	2.4
CCCCN1C[C@H](COC(=O)CCC)Oc2cccc(F)c2S1(=O)=O	nt	-9.2	nt	nt	nt	nt	nt
Cc1ccc(S(=O)(=O)Nc2ccc3c(c2)CC(=O)N([C@H](C)CO)C[C@@H](C)[C@H](CN(C)Cc2ccc(-c4ccccc4)cc2)O3)cc1	nt	28.0*	1.1	nt	nt	nt	1.9
